Source: PubChem BioAssay (NCI)
The panel holds about 83,000 compounds, 20% with a hit somewhere; the sample as a whole holds those more often.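 In brief: 96-well plates, 48 h treatment, single concentration, percent growth endpoint.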 The source made the active and inactive calls. Rule for the calls: active = growth percent below 10; inactive = the rest.

Tests used:
Test in all cases: NCI-60 one-dose screen, 48 h (100 = growth as untreated, 0 = no growth, -100 = all killed)
Settings in all cases: 10 µM unless noted
[1] = system: NCI-H23 lung
[2] = system: NCI-H226 lung
[3] = system: NCI-H322M lung
[4] = system: HOP-62 NSCLC
[5] = system: NCI-H460 lung
[6] = system: HOP-92 NSCLC
[7] = system: NCI-H522 lung
[8] = system: A549/ATCC NSCLC
[9] = system: 786-0 renal
[10] = system: COLO 205 colon
[11] = system: DU-145 prostate
[12] = system: K-562 leukemia
[13] = system: MALME-3M melanoma
[14] = system: MDA-MB-231 breast
[15] = system: RXF 393 renal
[16] = system: SF-268 CNS
[17] = system: SF-295 CNS
[18] = system: SF-539 CNS
[19] = system: UACC-257 melanoma
[20] = system: M14 melanoma

Measured: growth

NS(=O)(=O)c1ccc(CN=C2NC(=O)S/C2=C\c2ccc(Br)cc2)cc1
inactive: [1] 97.6% | [2] 96.9% | [3] 91% | [4] 103% | [5] 101% | [6] 90.5% | [7] 90.8% | [8] 98.3% | [9] 94.1% | [10] 106% | [11] 111% | [12] 102% | [13] 93.8% | [14] 101% | [15] 105% | [16] 92.3% | [17] 102% | [18] 92.3% | [19] 102% | [20] 102%

COc1cccc(Nc2nc(SC)nc(-c3cccc([N+](=O)[O-])c3)c2C#N)c1
inactive: [1] 78.3% | [2] 19.3% | [3] 74% | [4] 27% | [5] 41.7% | [6] 62.9% | [7] 72.1% | [8] 28% | [9] 36.4% | [10] 82.1% | [11] 81.4% | [12] 85.4% | [13] 72.7% | [14] 65.8% | [15] 68.2% | [16] 88% | [17] 62.6% | [18] 81.4% | [19] 88.5% | [20] 83.4%

COc1cccc(-c2nc3sccn3c2-c2ccnc(NCCCNS(=O)(=O)c3cccc(Cl)c3)c2)c1
inactive: [1] 39% | [2] 33.8% | [3] 77.4% | [4] 65% | [5] 64.8% | [6] 48.8% | [7] 43.7% | [8] 35.8% | [9] 63.9% | [10] 39.8% | [11] 46.4% | [12] 22.2% | [13] 60% | [14] 71.9% | [15] 71.9% | [16] 52.2% | [17] 21.2% | [18] 86.2% | [19] 55.2% | [20] 30.8%

COc1ccc(-c2n[nH]nc2-c2csc3ccccc23)cc1OC
active: [7] 7.11% | [12] 9.48% | [18] -2.39% | [20] 7.35%
inactive: [1] 35% | [2] 67.2% | [3] 51.7% | [4] 25.2% | [5] 15.7% | [6] 41.6% | [8] 31.9% | [9] 30.7% | [10] 34.7% | [11] 41.5% | [13] 56.9% | [14] 35.6% | [15] 23.5% | [16] 30.2% | [17] 25.9% | [19] 40.1%

Cn1cccc1-c1nc2c3c(ccc2[nH]1)C(=O)c1ccccc1C3=O
inactive: [1] 85.3% | [2] 86.2% | [3] 81.8% | [4] 102% | [5] 87.2% | [6] 89% | [7] 73.6% | [8] 87.9% | [9] 103% | [10] 120% | [11] 101% | [12] 73.8% | [13] 90.5% | [14] 88.6% | [15] 93% | [16] 97.8% | [17] 97.9% | [18] 90.7% | [19] 94.3% | [20] 99.7%

COc1ccc(/C=N/C2=C(C#N)C(c3ccc(N(C)C)cc3)c3ccc4ccccc4c3O2)cc1 (stereo not given)
inactive: [1] 79.2% | [2] 44.6% | [3] 89.1% | [4] 57.4% | [5] 40.7% | [6] 65.4% | [7] 26.1% | [8] 64.9% | [9] 83.1% | [10] 101% | [11] 81.5% | [12] 14.7% | [13] 72% | [14] 52.5% | [15] 67.2% | [16] 63.1% | [17] 39.1% | [18] 51.8% | [19] 79.3% | [20] 44%

Cc1cc(C)c2nc3nc(C)cc(C)c3c(N)c2c1
active: [5] -2.37% | [6] -1.87% | [12] 10%
inactive: [1] 47.6% | [2] 23.2% | [3] 40.9% | [4] 33.8% | [7] 39% | [8] 19.9% | [9] 28.4% | [10] 16.2% | [11] 15.5% | [13] 24% | [14] 30.2% | [15] 42.5% | [16] 19.7% | [17] 29.6% | [18] 14.1% | [19] 40.2% | [20] 34.1%

O=C(CN1C(=O)/C(=C/c2ccc(Cl)cc2)SC1=S)NCCCN1CCOCC1
inactive: [1] 97% | [2] 95.2% | [3] 104% | [4] 111% | [5] 101% | [6] 85.7% | [7] 96.9% | [8] 104% | [9] 111% | [10] 116% | [11] 102% | [12] 94.2% | [13] 90.7% | [14] 99.3% | [15] 105% | [16] 93.6% | [17] 93.2% | [18] 92.8% | [19] 101% | [20] 113%

COc1ccc(-c2nc3ccc(-c4nc5ccc(N6CCN(c7ccncc7)CC6)cc5[nH]4)cc3[nH]2)cc1OC
active: [7] -58% | [13] -25%
inactive: [1] 36.9% | [2] 46% | [3] 81.2% | [4] 61% | [5] 83.5% | [6] 57.8% | [8] 80.7% | [9] 76.4% | [10] 13.3% | [11] 42.7% | [12] 29.5% | [14] 63% | [15] 85.1% | [16] 38.4% | [17] 49.8% | [18] 42.5% | [19] 11.6% | [20] 13.6%

Nc1nc2ncc(CCNc3ccc(C(=O)O)cc3)nc2c(=O)[nH]1
inactive: [1] 108% | [2] 100% | [3] 125% | [4] 113% | [5] 114% | [6] 97.8% | [7] 100% | [8] 105% | [9] 104% | [10] 105% | [11] 128% | [12] 115% | [13] 137% | [14] 107% | [15] 112% | [16] 120% | [17] 110% | [18] 101% | [19] 104% | [20] 107%

CC(=O)O[C@H]1[C@@H]2OC(=O)C(CSc3ccccc3)[C@@H]2C[C@H]2O[C@]2(C)CC/C=C(\C)CCC[C@@H]1C (stereo not given in full)
inactive: [1] 53.1% | [2] 47.9% | [3] 38% | [4] 101% | [5] 42.3% | [8] 21.2% | [9] 61.4% | [10] 29.7% | [12] 63.1% | [13] 87.2% | [14] 14.9% | [16] 44.7% | [17] 49.3% | [18] 57% | [19] 15.8% | [20] 51.7%
active: [6] -22.4% | [7] -87.2% | [11] 1.69% | [15] -53.3%

COc1ccc(-c2nn(-c3ccc(Cl)cc3)cc2-c2nc3ccccc3[nH]2)cc1
inactive: [1] 89.1% | [2] 91.4% | [3] 102% | [4] 113% | [5] 88.1% | [6] 97% | [7] 67.7% | [8] 95.4% | [9] 103% | [10] 101% | [11] 120% | [12] 89% | [13] 98.5% | [14] 73% | [15] 94.7% | [16] 94.7% | [17] 98.1% | [18] 106% | [19] 101% | [20] 90%

Cc1ccc2c(C(C[N+](=O)[O-])c3ccccc3)c(-c3ccccc3)[nH]c2c1 (stereo not given)
active: [7] -37.8% [9.5 µM] | [10] 9.02% [9.5 µM] | [15] 5.65% [9.5 µM] | [17] 9.43% [9.5 µM] | [18] 8.82% [9.5 µM]
inactive: [1] 39.4% [9.5 µM] | [2] 35.3% [9.5 µM] | [3] 41.7% [9.5 µM] | [4] 20.2% [9.5 µM] | [5] 12.2% [9.5 µM] | [6] 25.8% [9.5 µM] | [8] 28.6% [9.5 µM] | [9] 30.8% [9.5 µM] | [11] 30.3% [9.5 µM] | [12] 10.9% [9.5 µM] | [13] 44.7% [9.5 µM] | [14] 37.2% [9.5 µM] | [16] 35.2% [9.5 µM] | [19] 27.6% [9.5 µM] | [20] 22.3% [9.5 µM]

O=C(O)c1c(=O)cccc2ssc12
inactive: [3] 62.1% | [19] 54.1%
active: [1] 0.447% | [2] -14.8% | [4] -45.5% | [5] 1.81% | [6] -0.323% | [7] -0.415% | [8] -51% | [9] -10.1% | [10] -45.7% | [11] -64.5% | [12] 4.02% | [13] -58.3% | [14] -57.3% | [15] -66.8% | [16] -38.6% | [17] -6.02% | [18] -18.6% | [20] 3.29%

FC(F)(F)c1[nH]ncc1-c1nc2ccc3n[nH]c(C#Cc4cccnc4)c3c2c2c1CCCC2
inactive: [1] 34.1% | [2] 47.5% | [3] 32.8% | [4] 36% | [5] 19.1% | [6] 71.6% | [7] 28.7% | [8] 27% | [9] 30.7% | [10] 33.4% | [11] 45.1% | [12] 44.6% | [13] 22.8% | [14] 51.7% | [15] 21.4% | [16] 49.6% | [17] 42.7% | [18] 19.6% | [19] 57.7% | [20] 27.2%
